The values that follow come from paper PMC5515408, “Sequence-specific DNA binding by MYC/MAX to low-affinity non-E-box motifs”.

The full ranking holds about 5,000 sequences; the median of “log2 normalized fluorescence” is about 0.089, and the highest 2% start at about 0.81. What follows is part of a selection rich in the highest values, with near analogues and random picks from the rest.

Chain of MYC (p64);MAX (p21), in MYC:MAX (P01106 16-454, chain 1 of 2): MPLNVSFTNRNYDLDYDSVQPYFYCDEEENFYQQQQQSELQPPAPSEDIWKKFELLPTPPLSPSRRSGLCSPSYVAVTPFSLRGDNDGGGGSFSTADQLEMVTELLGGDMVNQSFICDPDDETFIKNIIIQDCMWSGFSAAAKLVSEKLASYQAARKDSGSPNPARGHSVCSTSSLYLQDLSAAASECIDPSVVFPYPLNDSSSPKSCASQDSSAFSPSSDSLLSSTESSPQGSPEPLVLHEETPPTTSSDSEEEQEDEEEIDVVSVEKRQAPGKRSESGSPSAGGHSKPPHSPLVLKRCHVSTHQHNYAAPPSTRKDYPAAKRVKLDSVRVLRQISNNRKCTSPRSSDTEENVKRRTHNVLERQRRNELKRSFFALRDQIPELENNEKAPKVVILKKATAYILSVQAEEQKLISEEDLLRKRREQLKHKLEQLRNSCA
Chain of MYC (p64);MAX (p21), in MYC:MAX (P61244 other isoform, or with tags, fused parts or gaps |, chain 2 of 2): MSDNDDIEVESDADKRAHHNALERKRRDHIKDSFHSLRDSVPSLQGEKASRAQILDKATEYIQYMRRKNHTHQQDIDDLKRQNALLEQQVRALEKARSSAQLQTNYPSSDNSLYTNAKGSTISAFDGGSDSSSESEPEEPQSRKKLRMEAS

The test addresses MYC (p64);MAX (p21), in MYC:MAX (human;human, UniProt P01106-1;P61244-2 1-439;1-151, |). The experiment in a line: protein-binding microarray (anti-MAX antibody); PBM: 15 mM Tris-HCl pH 7.5, 100 mM KCl, 0.075% NP40, 7.5 mM beta-mercaptoethanol, 375 ng/ul BSA, 8 ng/ul poly(dA-dT):(dA-dT), 550 ng complex, 60 min, room tempe; high values mean tight binding. Conditions: protein: recombinant;recombinant; tags: 6xHis;6xHis; copies: 1;1; label: 3' end of printed strand (linker) attached to glass slide; dsDNA, one strand shown. The method in brief: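 Binding is reported as log2 normalized fluorescence. Recombinant His-tagged human MYC:MAX or MAX:MAX dimers expressed in E. coli (550 ng) were incubated with a custom Agilent glass array for 60 min at room temperature in Tris-KCl buffer, pH 7.5, containing NP40, BSA and poly(dA-dT) competitor. The array carried ~5000 unique 12-nt sequences, each spotted in triplicate and made double-stranded by primer extension, and bound protein was detected with anti-MAX and secondary antibodies and scanned at 543 nm.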
For the sequence “CCGGCTGACCAAAGGTATTAATAGCTAAGATTACTATATCGACG”, the binding signal was 0.0357 log2 normalized fluorescence. To “CCGGCTGAACACACGTATTAATAGCTAAGATTACTATATCGACG” belongs 0.419 log2 normalized fluorescence; to “CCGGCTGACGGACAGTATTAATAGCTAAGATTACTATATCGACG”, 0.124 log2 normalized fluorescence; to “CCGGCTACTATGCCATGTTAATAGCTAAGATTACTATATCGACG”, 0.159 log2 normalized fluorescence. On to “CCGGCTGATGAGCAGTATTAATAGCTAAGATTACTATATCGACG”, for which the binding signal was -0.0208 log2 normalized fluorescence. To “CCGGCTGTCCCCTGGTATTAATAGCTAAGATTACTATATCGACG” belongs -0.00889 log2 normalized fluorescence; to “CCGGCAGACACGCGATATTAATAGCTAAGATTACTATATCGACG”, 0.437 log2 normalized fluorescence.

As for “CCGGCTGATGGGTTGTATTAATAGCTAAGATTACTATATCGACG”, the binding signal is 0.152 log2 normalized fluorescence.

As to “CCGGCTGACAGTCGGTATTAATAGCTAAGATTACTATATCGACG”, the binding signal was 0.0326 log2 normalized fluorescence.

“CCGGCATACACTTGGTATTAATAGCTAAGATTACTATATCGACG”: the binding signal is 0.425 log2 normalized fluorescence. On to “CCGGCTCGCACGTGGTATTAATAGCTAAGATTACTATATCGACG”, for which the binding signal was 0.665 log2 normalized fluorescence. To “CCGGCGGAGACGATGTTTTAATAGCTAAGATTACTATATCGACG” belongs 0.0761 log2 normalized fluorescence; to “CCGGCAGACACGTGGTATTAATAGCTAAGATTACTATATCGACG”, 0.798 log2 normalized fluorescence; to “CCGGCTGAATTCCCGTATTAATAGCTAAGATTACTATATCGACG”, 0.003 log2 normalized fluorescence.

Consider “CCGGCGTCCACGTGGTATTAATAGCTAAGATTACTATATCGACG”, for which the binding signal was 0.808 log2 normalized fluorescence. To “CCGGCTGACACGTGTTCTTAATAGCTAAGATTACTATATCGACG” belongs 0.738 log2 normalized fluorescence; to “CCGGCTGACACGTGTTATTAATAGCTAAGATTACTATATCGACG”, 0.722 log2 normalized fluorescence; to “CCGGCTGCCACGTGCTTTTAATAGCTAAGATTACTATATCGACG”, 0.652 log2 normalized fluorescence. To “CCGGCTGTCACGTGGAATTAATAGCTAAGATTACTATATCGACG” belongs 0.766 log2 normalized fluorescence; to “CCGGCTGACACGTGGTTTTAATAGCTAAGATTACTATATCGACG”, 0.795 log2 normalized fluorescence; to “CCGGCTGAGGCGAAGTATTAATAGCTAAGATTACTATATCGACG”, 0.0114 log2 normalized fluorescence. “CCGGCGGACACGTGGTATTAATAGCTAAGATTACTATATCGACG”: the binding signal was 0.99 log2 normalized fluorescence. As for “CCGGCCCACACGTGGTGTTAATAGCTAAGATTACTATATCGACG”, the binding signal was 0.705 log2 normalized fluorescence. To “CCGGCTGACGATCAGTATTAATAGCTAAGATTACTATATCGACG” belongs -0.0317 log2 normalized fluorescence; to “CCGGCGGACCCGTGGTATTAATAGCTAAGATTACTATATCGACG”, 0.439 log2 normalized fluorescence; to “CCGGCTCACACGTGGTTTTAATAGCTAAGATTACTATATCGACG”, 0.78 log2 normalized fluorescence. To “CCGGCGCCCACGTGGTATTAATAGCTAAGATTACTATATCGACG” belongs 0.862 log2 normalized fluorescence; to “CCGGCTGAACATGGGTATTAATAGCTAAGATTACTATATCGACG”, 0.288 log2 normalized fluorescence; to “CCGGCAGCCACGTGGTATTAATAGCTAAGATTACTATATCGACG”, 0.908 log2 normalized fluorescence. To “CCGGCACACACGTGGTATTAATAGCTAAGATTACTATATCGACG” belongs 0.804 log2 normalized fluorescence; to “CCGGCTGATGTATCGTATTAATAGCTAAGATTACTATATCGACG”, 0.124 log2 normalized fluorescence. As for “CCGGCAGATACGTGGTGTTAATAGCTAAGATTACTATATCGACG”, the binding signal was 0.257 log2 normalized fluorescence.

As to “CCGGCTGAAGGATGGTATTAATAGCTAAGATTACTATATCGACG”, the binding signal is 0.0538 log2 normalized fluorescence.

As to “CCGGCCGACACGTTGTATTAATAGCTAAGATTACTATATCGACG”, the binding signal was 0.656 log2 normalized fluorescence.

Take “CCGGCAGAAACGTGTTATTAATAGCTAAGATTACTATATCGACG”: the binding signal is 0.573 log2 normalized fluorescence.

Regarding “CCGGCTGACGACAGGTATTAATAGCTAAGATTACTATATCGACG”, the binding signal is 0.106 log2 normalized fluorescence. Take “CCGGCTGACACGTGACCTTAATAGCTAAGATTACTATATCGACG”: the binding signal was 0.633 log2 normalized fluorescence. On to “CCGGCTGAACGGTTGTATTAATAGCTAAGATTACTATATCGACG”, for which the binding signal is 0.123 log2 normalized fluorescence.

With “CCGGCTAACACGTGGTTTTAATAGCTAAGATTACTATATCGACG”, the binding signal is 1.01 log2 normalized fluorescence.

In the case of “CCGGCGGACACGTGCTATTAATAGCTAAGATTACTATATCGACG”, the binding signal is 0.839 log2 normalized fluorescence. As to “CCGGCCGACATGTAGTATTAATAGCTAAGATTACTATATCGACG”, the binding signal is 0.368 log2 normalized fluorescence. To “CCGGCAGACACGTGGTCTTAATAGCTAAGATTACTATATCGACG” belongs 0.904 log2 normalized fluorescence.

As for “CCGGCCGACACGTGCTTTTAATAGCTAAGATTACTATATCGACG”, the binding signal is 0.852 log2 normalized fluorescence. To “CCGGCTGGAACGTGGTATTAATAGCTAAGATTACTATATCGACG” belongs 0.66 log2 normalized fluorescence; to “CCGGCTGAACGTGAGTATTAATAGCTAAGATTACTATATCGACG”, 0.437 log2 normalized fluorescence; to “CCGGCTGACGAGATGTATTAATAGCTAAGATTACTATATCGACG”, 0.0764 log2 normalized fluorescence. To “CCGGCTGAATAATTGTATTAATAGCTAAGATTACTATATCGACG” belongs -0.0392 log2 normalized fluorescence; to “CCGGCTGAAAAGGGGTATTAATAGCTAAGATTACTATATCGACG”, 0.161 log2 normalized fluorescence. As to “CCGGCCGACACGTGGTATTAATAGCTAAGATTACTATATCGACG”, the binding signal is 1.07 log2 normalized fluorescence. As to “CCGGCTGAGTTTCCGTATTAATAGCTAAGATTACTATATCGACG”, the binding signal was -0.0243 log2 normalized fluorescence. To “CCGGCTGATCCCGCGTATTAATAGCTAAGATTACTATATCGACG” belongs 0.218 log2 normalized fluorescence; to “CCGGCTCACACGAGGTTTTAATAGCTAAGATTACTATATCGACG”, 0.866 log2 normalized fluorescence. For the sequence “CCGGCTGACACGTGCGATTAATAGCTAAGATTACTATATCGACG”, the binding signal was 0.786 log2 normalized fluorescence.

“CCGGCGGACGCGTGGTATTAATAGCTAAGATTACTATATCGACG”: the binding signal is 0.64 log2 normalized fluorescence.

Turning to “CCGGCTGAACGAAAGTATTAATAGCTAAGATTACTATATCGACG”, the binding signal was 0.0903 log2 normalized fluorescence. As for “CCGGCAGCTACGTGGTATTAATAGCTAAGATTACTATATCGACG”, the binding signal is 0.389 log2 normalized fluorescence. Take “CCGGCTGAGGGACGGTATTAATAGCTAAGATTACTATATCGACG”: the binding signal was 0.0602 log2 normalized fluorescence. With “CCGGCTGATCGCTTGTATTAATAGCTAAGATTACTATATCGACG”, the binding signal was -0.00084 log2 normalized fluorescence. To “CCGGCTCTTACGTGGTATTAATAGCTAAGATTACTATATCGACG” belongs 0.358 log2 normalized fluorescence.

As to “CCGGCTGAACCTACGTATTAATAGCTAAGATTACTATATCGACG”, the binding signal is 0.131 log2 normalized fluorescence.
